Assay results published in PubChem BioAssay (Tox21).
Values joined by “and” are separate entries in the source; they are usually repeats but may differ in a detail not shown here. Equal values may be shown once. Records with an inconclusive call do not appear. Some structures have more than one record in an assay (separate samples or runs), and their calls can disagree. Active and inactive are the calls of the source. Unless noted, calls come from the whole dose curve; as a rule, active = well fitted curve in the direction sought with a large enough effect in the repeat runs; inconclusive = weak or mixed curves; inactive = no such curve, though single readings can be large; an effect the other way counts as inactive or inconclusive.

Tests used:
[1] = qHTS assay to identify small molecule agonists of the progesterone receptor (PR) signaling pathway - cell viability counter screen (AID 1346799; calls by dose curve; note: nearly all actives have a fitted effect of over 45% in size)
How it was run: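 Viability was scored by ATP luminescence (CellTiter-Glo, 30 min, room temperature) in the same wells used for the reporter readout, after 16 hr compound exposure of PR-UAS-bla HEK293T cells.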

[2] = qHTS assay to identify small molecule antagonists of the TGF-beta/Smad signaling pathway - cell viability counter screen (AID 1346824); note: nearly all actives have a fitted effect of over 50% in size
How it was run: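 SBE-bla HEK 293T cells, incubated overnight, then compound plus 0.25 ng/mL TGF-beta1 (stock added) for 5 hr at 37 C. Viability was read in the same wells by CellTiter-Glo luminescence after 30 min at room temperature.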

[3] = qHTS assay to identify small molecule agonists of the TGF-beta/Smad signaling pathway - cell viability counter screen (AID 1346829); note: top concentration of the series differs between compounds; nearly all actives have a fitted effect of over 45% in size
How it was run: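 Here the cytotoxicity of library compounds is measured in SBE-bla HEK 293T cells treated for 5 hr, using CellTiter-Glo added to wells already read for the beta-lactamase reporter.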

[4] = qHTS assay to identify small molecule agonists of the TGF-beta/Smad signaling pathway (AID 1346859; active = well fitted activation curve with a large enough effect in the signal ratio in the repeat runs, not every such curve was filed as active; the % refers to the signal ratio; note: series mostly up to about 77 µM)
How it was run: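 Dual-wavelength fluorescence (460/530 nm emission) quantified beta-lactamase expression under the Smad binding element in HEK 293T cells following 5 hr compound treatment at 37 C.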

[5] = biological target: Thyrotropin-releasing hormone receptor (Homo sapiens) (UniProt P34981); assay: qHTS assay to identify small molecule antagonists of the thyrotropin-releasing hormone receptor (TRHR) signaling pathway (AID 1346877; active = well fitted inhibition curve with a large enough effect in the repeat runs, not every such curve was filed as active; note: series mostly up to about 51 µM)
Sequence of Thyrotropin-releasing hormone receptor (Homo sapiens) (P34981 whole entry, looked up): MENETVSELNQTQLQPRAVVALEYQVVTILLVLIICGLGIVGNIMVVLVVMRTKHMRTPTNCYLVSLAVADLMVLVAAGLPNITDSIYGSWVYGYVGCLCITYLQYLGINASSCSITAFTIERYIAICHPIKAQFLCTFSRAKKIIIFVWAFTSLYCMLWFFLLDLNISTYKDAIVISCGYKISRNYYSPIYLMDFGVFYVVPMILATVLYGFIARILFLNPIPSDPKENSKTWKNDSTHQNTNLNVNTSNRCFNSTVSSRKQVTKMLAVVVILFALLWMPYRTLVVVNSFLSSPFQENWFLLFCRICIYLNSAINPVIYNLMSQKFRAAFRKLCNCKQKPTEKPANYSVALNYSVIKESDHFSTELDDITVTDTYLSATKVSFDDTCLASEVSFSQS
How it was run: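 Following an 18 h incubation at 37 °C and a 2 h calcium dye load, TRHR-HEK293 cells were exposed to compound (5 min, room temperature) and challenged with TRH, 1 nM final.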

[6] = biological target: Thyrotropin-releasing hormone receptor (Homo sapiens) (UniProt P34981); assay: qHTS assay to identify small molecule agonists of the thyrotropin-releasing hormone receptor (TRHR) signaling pathway (AID 1346891; calls by dose curve;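 note: HEK293 cells expressing TRHR with calcium dye readout; series mostly up to about 58 µM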)
How it was run: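 Kinetic fluorescence (3 min, 1 s intervals) reported intracellular calcium after compound transfer onto TRHR-Hek293 cells pre-loaded with dye for 2 h at 37 °C.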

[7] = Human pregnane X receptor (PXR) small molecule agonists, qHTS cell viability counter screen (AID 1346977); note: nearly all actives have a fitted effect of over 50% in size
How it was run: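 HepG2 cells stably carrying the PXR-Luc reporter are cultured with 5% charcoal-stripped FBS and treated with compounds for 24hr. CellTiter-Fluor is added at 23hr and fluorescence is read after 1hr.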

[8] = Caspase-3/7 induction in HepG2 cells by small molecules, qHTS assay (AID 1346978); note: nearly all actives have a fitted effect of over 15% in size
How it was run: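 Wild-type HepG2 cells, 2,000/well, settled 5 hr at 37 C and 5% CO2, then compound-treated for 17 hr; caspase-3/7 activity read by luminescent Caspase-Glo 3/7 after 30 min at room temperature.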

[9] = Caspase-3/7 induction in CHO-K1 cells by small molecules, qHTS cell viability counter screen (AID 1346979); note: nearly all actives have a fitted effect of over 35% in size
How it was run: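 Seeding: 1,500 CHO-K1 cells/well. Rest: 5hr, 37C. Treatment: compounds in DMSO, 16hr. Read: CellTiter-Fluor, 1hr, fluorescence.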

[10] = Caspase-3/7 induction in CHO-K1 cells by small molecules, qHTS assay (AID 1346980); note: nearly all actives have a fitted effect of over 15% in size
How it was run: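 Wild-type CHO-K1 cells exposed to compounds for 17hr at 37 C, 5% CO2. Caspase-3/7 activity then measured by Caspase-Glo 3/7 luminescence after 30min at room temperature.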

[11] = Caspase-3/7 induction in HepG2 cells by small molecules, qHTS cell viability counter screen (AID 1346981); note: series mostly up to about 92 µM; nearly all actives have a fitted effect of over 30% in size
How it was run: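 Viability determined by CellTiter-Fluor fluorescence in HepG2 wells also used for the luminescent Caspase-Glo 3/7 read. Compounds were present for 16 hr at 37 C, 5% CO2 before reagent addition.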

[12] = biological target: Nuclear receptor subfamily 1 group I member 2 (Rattus norvegicus) (UniProt Q9R1A7); assay: Rat pregnane X receptor (rPXR) activation by small molecules, qHTS assay (AID 1346983); settings: rPXR luciferase reporter cells, One-Glo luminescence, 24 h; stronger effect = higher value; note: nearly all actives have a fitted effect of over 20% in size
Sequence of Nuclear receptor subfamily 1 group I member 2 (Rattus norvegicus) (Q9R1A7 whole entry, looked up): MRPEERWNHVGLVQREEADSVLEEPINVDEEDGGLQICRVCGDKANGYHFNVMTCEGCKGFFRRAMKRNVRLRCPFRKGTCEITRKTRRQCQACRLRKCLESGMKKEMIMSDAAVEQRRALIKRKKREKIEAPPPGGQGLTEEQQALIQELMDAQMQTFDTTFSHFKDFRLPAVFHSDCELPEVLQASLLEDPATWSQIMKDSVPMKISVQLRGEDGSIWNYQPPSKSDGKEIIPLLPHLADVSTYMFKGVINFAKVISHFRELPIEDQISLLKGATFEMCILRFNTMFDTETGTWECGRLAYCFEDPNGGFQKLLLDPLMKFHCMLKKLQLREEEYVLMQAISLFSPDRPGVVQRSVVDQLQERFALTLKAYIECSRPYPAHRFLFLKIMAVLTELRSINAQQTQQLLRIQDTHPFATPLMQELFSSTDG
How it was run: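 Cell-based rPXR activation assay: rPXR cells, 2,000 per well, rested 5hr at 37 C, then exposed to compounds in DMSO for 24 hr at 37 C. Luciferase activity read by One-Glo luminescence after 30 min at room temperature.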

[13] = biological target: Nuclear receptor subfamily 1 group I member 2 (Homo sapiens) (UniProt O75469); assay: CYP3A4 induction through human pregnane X receptor (PXR) by small molecules, qHTS assay (AID 1346984); note: nearly all actives have a fitted effect of over 40% in size
Sequence of Nuclear receptor subfamily 1 group I member 2 (Homo sapiens) (O75469 whole entry, looked up): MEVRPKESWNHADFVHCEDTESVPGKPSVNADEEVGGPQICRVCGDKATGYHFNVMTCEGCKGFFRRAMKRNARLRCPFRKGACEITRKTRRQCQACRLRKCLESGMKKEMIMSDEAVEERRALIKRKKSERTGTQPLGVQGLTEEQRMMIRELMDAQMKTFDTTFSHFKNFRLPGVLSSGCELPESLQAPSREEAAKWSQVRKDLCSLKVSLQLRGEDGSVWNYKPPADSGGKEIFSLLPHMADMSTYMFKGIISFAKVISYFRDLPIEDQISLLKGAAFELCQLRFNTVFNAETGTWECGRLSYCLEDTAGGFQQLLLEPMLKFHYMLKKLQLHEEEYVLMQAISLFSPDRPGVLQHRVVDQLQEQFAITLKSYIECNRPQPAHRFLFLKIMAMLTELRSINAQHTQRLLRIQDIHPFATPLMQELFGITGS
How it was run: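 Readings come from a luciferase reporter: DPX-2 cells, which are HepG2 cotransfected with PXR and a CYP3A4-promoter construct, were exposed to test compounds for 24 h at 37C before One-Glo detection.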

[14] = biological target: Acetylcholinesterase (Homo sapiens) (UniProt P22303); assay: Acetylcholinesterase (AChE) small molecule antagonists: colormetric cell-based qHTS assay (AID 1347395; calls by dose curve; note: nearly all actives have a fitted effect of over 30% in size; note: potency is the fitted concentration of half-maximal effect)
Sequence of Acetylcholinesterase (Homo sapiens) (P22303 whole entry, looked up): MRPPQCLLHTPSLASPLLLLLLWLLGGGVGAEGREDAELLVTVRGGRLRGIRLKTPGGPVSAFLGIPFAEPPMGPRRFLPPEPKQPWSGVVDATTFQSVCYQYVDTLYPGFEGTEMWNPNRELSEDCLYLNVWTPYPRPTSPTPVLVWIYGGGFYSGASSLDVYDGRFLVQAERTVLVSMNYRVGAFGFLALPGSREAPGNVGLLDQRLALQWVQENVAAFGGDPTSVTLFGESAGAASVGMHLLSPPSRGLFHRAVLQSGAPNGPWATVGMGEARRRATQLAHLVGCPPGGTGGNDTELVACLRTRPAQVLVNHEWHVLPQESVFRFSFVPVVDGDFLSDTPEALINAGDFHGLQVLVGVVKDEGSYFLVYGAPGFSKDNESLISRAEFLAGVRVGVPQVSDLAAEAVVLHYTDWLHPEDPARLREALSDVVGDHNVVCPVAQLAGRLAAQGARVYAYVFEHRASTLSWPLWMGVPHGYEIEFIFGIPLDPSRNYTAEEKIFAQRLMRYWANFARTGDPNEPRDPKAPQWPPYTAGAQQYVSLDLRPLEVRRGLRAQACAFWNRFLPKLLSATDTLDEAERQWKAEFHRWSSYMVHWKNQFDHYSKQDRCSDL
How it was run: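 Quantitative HTS in attached SH-SY5Y cells: 30 min compound exposure, then 90 min with acetylthiocholine and DTNB at 37 C; colour from thiocholine reports AChE activity.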

[15] = biological target: Acetylcholinesterase (Homo sapiens) (UniProt P22303); assay: Acetylcholinesterase (AChE) small molecule antagonists: enzyme-based qHTS assay (AID 1347397; calls by dose curve; note: nearly all actives have a fitted effect of over 55% in size); settings: Potency: AChE enzyme activity inhibition
How it was run: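 Enzyme inhibition was scored from DTNB-detected thiocholine formed by recombinant human AChE acting on acetylthiocholine. The 30 min compound preincubation and 10 min substrate reaction were both run at room temperature, with DMSO as vehicle control.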

[16] = biological target: Acetylcholinesterase (Homo sapiens) (UniProt P22303); assay: Acetylcholinesterase (AChE) small molecule antagonists: fluorescence cell-based qHTS assay (AID 1347398; calls by dose curve; note: nearly all actives have a fitted effect of over 50% in size); settings: Potency: AChE activity
How it was run: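 Endogenous acetylcholinesterase of SH-SY5Y neuroblastoma cells is measured in situ. After overnight attachment and 30 min compound exposure, cells receive acetylthiocholine and Thiolite Green; fluorescence is read after 40 min at room temperature.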

[17] = biological target: Acetylcholinesterase (Homo sapiens) (UniProt P22303); assay: Acetylcholinesterase (AChE) small molecule antagonists: enzyme-based qHTS assay with human liver microsomes (AID 1347399; calls by dose curve; note: nearly all actives have a fitted effect of over 60% in size); settings: Potency: qHTS inhibition
How it was run: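 Recombinant human AChE (50 mU/mL in the enzyme mix) and human liver microsomes (0.25 mg/mL final) were preincubated with compound and NADPH (0.25 mg/mL final) for 30 min at 37 C. Acetylthiocholine/DTNB was then added; thiocholine was read colorimetrically after 10 min at room temperature.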

[18] = biological target: Cytochrome P450 2D6 (Homo sapiens) (UniProt P10635); assay: Cytochrome P450 Family 2 Subfamily D Member 6 (CYP2D6) small molecule antagonists: luciferase reporter qHTS assay (AID 1671196); note: nearly all actives have a fitted effect of over 50% in size; note: potency is the fitted concentration of half-maximal effect
Sequence of Cytochrome P450 2D6 (Homo sapiens) (P10635 whole entry, looked up): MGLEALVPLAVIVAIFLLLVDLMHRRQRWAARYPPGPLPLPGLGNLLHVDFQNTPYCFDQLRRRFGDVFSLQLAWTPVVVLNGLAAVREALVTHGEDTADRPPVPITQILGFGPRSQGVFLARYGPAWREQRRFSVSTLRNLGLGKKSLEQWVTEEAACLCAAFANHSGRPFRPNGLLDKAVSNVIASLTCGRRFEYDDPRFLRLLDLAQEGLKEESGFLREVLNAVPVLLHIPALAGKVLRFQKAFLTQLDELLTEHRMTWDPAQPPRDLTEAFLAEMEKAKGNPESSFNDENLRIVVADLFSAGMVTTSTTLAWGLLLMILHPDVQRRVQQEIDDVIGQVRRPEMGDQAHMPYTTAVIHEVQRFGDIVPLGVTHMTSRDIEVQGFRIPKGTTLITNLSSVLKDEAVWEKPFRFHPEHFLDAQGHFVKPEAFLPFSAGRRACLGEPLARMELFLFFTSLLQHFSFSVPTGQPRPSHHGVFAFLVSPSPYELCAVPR
How it was run: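 Each well received CYP2D6 with its proluciferin substrate and chemical, sat 10 min, then got NADPH regeneration solution for 1 h at room temperature. Luminescence in RLU served as the activity measure.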

[19] = qHTS assay to identify small molecule antagonists of the progesterone receptor (PR) signaling pathway - cell viability counter screen (AID 1346798)
How it was run: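 Viability was determined by ATP-based luminescence (CellTiter-Glo) in PR-UAS-bla HEK293T cells cultured in 2% charcoal-stripped serum and incubated 16 hr with compounds under R5020 stimulation.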

[20] = biological target: Nuclear receptor subfamily 1 group I member 2 (Homo sapiens) (UniProt O75469); assay: Human pregnane X receptor (PXR) small molecule agonists, qHTS assay (AID 1346982); note: nearly all actives have a fitted effect of over 35% in size; note: potency is the fitted concentration of half-maximal effect
How it was run: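 Compound-induced hPXR transactivation of a CYP3A4 luciferase reporter was scored in HepG2 PXR-Luc cells over 24 hr at 37 C, 5% CO2, by luminescence.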
% is set by controls: 0 for no effect and ±100 for the full control effect.

Nc1ccccc1C(=O)O
inactive: Potency [1] | Potency [2] | outcome [3] | Potency [4] | outcome [5] | Potency [6] | Potency [7] | outcome [8] | Potency [9] | outcome [10] | Potency [11] | max activation [12] -2.88% | outcome [13] | Potency [14] | Potency [15] | Potency [16] | Potency [17]
63.6 µM (active) and inactive: Potency [18]

CON(C)C(=O)Nc1ccc(Cl)c(Cl)c1
inactive: Potency [19] | Potency [2] | outcome [3] | Potency [4] | outcome [5] | Potency [6] | Potency [7] | outcome [8] | outcome [10] | Potency [14] | Potency [16] | Potency [17] | Potency [18]
active: Potency [20] 61.4 µM and 54.5 µM

c1ccc2c(c1)Oc1ccccc1O2
inactive: Potency [19] | Potency [1] | outcome [3] | Potency [4] | Potency [7] | outcome [8] | Potency [9] | outcome [10] | Potency [11] | Potency [20] | Potency [14] | Potency [16] | Potency [17] | Potency [18]

c1cc2c3c(cccc3c1)CC2
inactive: Potency [19] | Potency [1] | outcome [3] | Potency [4] | outcome [5] | Potency [6] | Potency [7] | outcome [8] | Potency [9] | outcome [10] | Potency [11] | Potency [20] | Potency [16] | Potency [17] | Potency [18]
36.5 µM (active) and inactive: Potency [14]

Cc1ccc([N+](=O)[O-])cc1C
inactive: Potency [19] | Potency [1] | outcome [3] | Potency [4] | outcome [5] | Potency [6] | Potency [7] | outcome [8] | Potency [9] | outcome [10] | Potency [11] | Potency [20] | Potency [14] | Potency [15] | Potency [16] | Potency [17] | Potency [18]

CC(Br)C(=O)O (configuration not stated)
inactive: Potency [19] | Potency [1] | outcome [3] | Potency [4] | outcome [5] | Potency [6] | Potency [7] | outcome [8] | Potency [9] | outcome [10] | Potency [20] | Potency [14] | Potency [16] | Potency [17] | Potency [18]

Cc1cc(-c2cc(C)c(N)c(C)c2)cc(C)c1N
inactive: Potency [19] | Potency [1] | outcome [3] | Potency [4] | Potency [7] | outcome [8] | Potency [9] | outcome [10] | Potency [14] | Potency [16] | Potency [17]
active: Potency [20] 54.6 µM and 26.8 µM | Potency [18] 22.5 µM and 15.6 µM

CCN(CC)CCO
inactive: Potency [19] | Potency [1] | outcome [3] | Potency [4] | outcome [5] | Potency [6] | Potency [7] | outcome [8] | Potency [9] | outcome [10] | Potency [11] | Potency [14] | Potency [15] | Potency [16] | Potency [17] | Potency [18]

CCCCCOC(=O)c1ccccc1C(=O)OCCCCC
inactive: Potency [19] | Potency [1] | outcome [3] | Potency [4] | outcome [5] | Potency [6] | Potency [7] | outcome [8] | Potency [9] | outcome [10] | Potency [20] | Potency [14] | Potency [15] | Potency [16] | Potency [17] | Potency [18]

CC(C)(Cl)Cl
inactive: Potency [19] | Potency [1] | outcome [3] | Potency [4] | outcome [5] | Potency [6] | Potency [7] | outcome [8] | Potency [9] | outcome [10] | Potency [11] | Potency [20] | Potency [14] | Potency [16] | Potency [17] | Potency [18]

CCOC(=O)c1ccccc1C(=O)OCC
inactive: Potency [1] | Potency [2] | outcome [3] | Potency [4] | outcome [5] | Potency [6] | Potency [7] | outcome [8] | Potency [9] | outcome [10] | Potency [11] | max activation [12] -0.77% | outcome [13] | Potency [14] | Potency [16] | Potency [17] | Potency [18]

COP(N)(=O)SC (configuration not stated)
inactive: Potency [19] | Potency [1] | outcome [3] | Potency [4] | outcome [5] | Potency [6] | Potency [7] | outcome [8] | Potency [9] | outcome [10] | Potency [17] | Potency [18]

CN(C)CCO
inactive: Potency [19] | Potency [1] | outcome [3] | Potency [4] | outcome [5] | Potency [6] | Potency [7] | outcome [8] | Potency [9] | outcome [10] | Potency [11] | Potency [20] | Potency [14] | Potency [16] | Potency [17] | Potency [18]

C#CC(C)(C)NC(=O)c1cc(Cl)cc(Cl)c1
inactive: Potency [19] | Potency [1] | outcome [3] | Potency [4] | outcome [5] | Potency [6] | Potency [7] | outcome [8] | Potency [9] | outcome [10] | Potency [14] | Potency [15] | Potency [16] | Potency [17] | Potency [18]
active: Potency [20] 49 µM and 30.6 µM

CCCN(CCC)c1c([N+](=O)[O-])cc(C(F)(F)F)cc1[N+](=O)[O-]
active: Potency [20] 30.6 µM
inactive: Potency [1] | Potency [2] | outcome [3] | Potency [4] | outcome [5] | Potency [6] | Potency [7] | outcome [8] | Potency [9] | outcome [10] | Potency [11] | Potency [14] | Potency [16] | Potency [17] | Potency [18]

CC(C)OC(=O)Nc1ccccc1
inactive: Potency [1] | Potency [2] | outcome [3] | Potency [4] | outcome [5] | Potency [6] | Potency [7] | outcome [8] | Potency [9] | outcome [10] | Potency [11] | Potency [14] | Potency [16] | Potency [17] | Potency [18]
active: Potency [20] 38.6 µM

C=C(C)CCl
inactive: Potency [19] | Potency [1] | outcome [3] | Potency [4] | Potency [7] | outcome [8] | Potency [9] | outcome [10] | Potency [11] | Potency [14] | Potency [15] | Potency [16] | Potency [17] | Potency [18]
